Pf growth 96h: P. falciparum growth inhibition at 96 hours; Potency, µM (series often up to 28.7 µM), most hits filed as inhibitors; P. falciparum luciferase reporter growth, 96 h; hit rate 6.9% among 320,000
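Two parasite generations (96 h, 37 C, 5% CO2) of compound exposure in infected erythrocytes (0.05% parasitemia, 2% hematocrit). Luciferase-reporter P. falciparum; decreased luminescence indicates inhibited growth, aimed at apicoplast-acting delayed death.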
Shiga inhibitor: inhibitors of Shiga toxin in Vero cells. Vero cells, Shiga toxin protein synthesis inhibition reporter. inhibition, % at 38.7 µM. hit rate 9.2% among 290,000. AID 2315; in the data active means inhibition mostly above about 28%, no sharp cut-off; inactive means mostly below about 43%
HCV inhibitor: HCV inhibition. Huh7.5.1 HCVcc-Cre infection, luciferase reporter, 44 h. hit rate 3.4% among 340,000. Potency, µM (titrated, usually from 41.8 µM), hits mostly inhibitors. AID 651820
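Whole-lifecycle infectious HCVcc-Cre system; cells 1,000/well, compound then virus (~0.5 moi) added 4 h after plating, 44 h culture. Luciferase read 15 sec following 15 min substrate incubation, room temp.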
AMA1-RON2 inh: inhibitors of Plasmodium falciparum AMA1-RON2 interaction; AlphaScreen AMA1-biotinylated RON2 peptide binding; Potency, µM (highest dose often 58.2 µM), most hits filed as inhibitors; hit rate 0.2% among 360,000; AID 720542; further: nearly all actives have a fitted effect of over 45% in size
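AMA1 (3D7) with his tag at 25 nM final met compounds first, then biotinylated RON2 peptide at 25 nM; detection used donor plus acceptor beads, 10 µg/mL apiece, read by AlphaScreen after 30 min at room temperature.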
Cycloheximide cs: counter-screen for Shiga toxin inhibitors: cycloheximide protein synthesis inhibition; cell reporter, cycloheximide protein synthesis inhibition counterscreen; max response, %; hit rate 12% among 300,000; in the data active means max response mostly above about 13%, no sharp cut-off; inactive means mostly below about 14%; further: read at 38.3 µM for the half of the compounds with a filed dose
Pf growth 48h: P. falciparum growth inhibition at 48 hours (one generation); Potency, µM (top dose mostly 28.7 µM), hits mostly inhibitors; hit rate 5.9% among 310,000; P. falciparum luciferase growth in erythrocytes, 48 h; AID 504832
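Here the parasites carry a stable luciferase gene and grow inside erythrocytes in Albumax-based RPMI medium with compound for one erythrocytic cycle. Activity is scored as loss of luminescent signal.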
A number is an active result; - = inactive; ? = inconclusive; . = no result given; [ ] = remark or other dose. Only some compounds are listed: those with a hit (about 21% of all), similar ones and a draw of the others. Unless noted, the call rests on the fitted dose curve; in most records, active means well fitted curve in the direction sought with a large enough effect; inconclusive means small, poorly fitted or top-dose-only effect, or another doubt; inactive means no such curve, though single readings can be large; an effect the other way counts as inactive or inconclusive.

SMILES	Pf growth 96h	Shiga inhibitor	HCV inhibitor	AMA1-RON2 inh	Cycloheximide cs	Pf growth 48h
COc1ccccc1C(=O)Nc1c(C(=O)N(CCN(C)C)Cc2ccco2)oc2ccccc12	10µM	-	?	-	-	?
Nc1ccc(Nc2nc(-c3cc4ccccc4oc3=O)cs2)cc1	?	116	-	-	43	-
CCOC(=O)N1CCC(=NNC(=O)Cn2ccc(C(F)(F)F)n2)CC1	?	-	-	-	-	-
COc1ccccc1NS(=O)(=O)c1cc(C(=O)NCCN2CCOCC2)ccc1Cl	10µM	-	-	-	-	-
CCCCN(c1ccccc1)S(=O)(=O)c1cccc2cccnc12	-	-	-	-	-	?
COc1ccc(CN2CCC[C@]3(N[C@H](c4ccccc4)[C@@H]4C(=O)N(C)C(=O)[C@@H]43)C2=O)cc1	.	.	.	-	.	.
CCO[C@@H]1OC(C(=O)N2CCN(Cc3ccc4c(c3)OCO4)CC2)=C[C@H](C2CCCCC2)[C@H]1CCCO	0.93µM	-	?	-	-	?
COC(=O)c1ccc(OCC(O)CNCC(c2ccc(OC)cc2)N(C)C)c(OC)c1 (configuration not stated)	-	52	?	-	-	-
Cc1nc2ncccn2c1-c1csc(Nc2ccc(O)cc2)n1	-	-	?	?	-	?
Nc1nc(-c2ccco2)nn1S(=O)(=O)c1ccccc1	-	-	-	-	-	-
COc1cc(C(=O)OCCCN2CCOCC2)ccc1O	-	-	-	-	17	-
N#CC1=C(C=Nc2ccccc2O)CCC1	-[5.75 µM]	-	-	-	-	-
COc1ccc(COc2ccccc2C(N)=O)cc1F	-	66	-	-	33	-
Cc1ncc(CC(=O)n2cc(C(=O)c3cc(F)ccc3O)cn2)s1	-	45	-	-	34	-
Cc1cccc(NC(=O)CCCc2ccccc2)c1	-	73	-	-	57	-
CN(Cc1ccccc1)C(=O)CC(=O)N(C)Cc1ccccc1	-	52	-	-	27	-
COc1ccccc1C(=O)Nc1ccnn1C1CCN(C(=O)c2cnsn2)CC1	?	-	-	-	-	-
Cc1ccc(S(=O)(=O)NC(=O)NCc2ccccc2)cc1	.	-	-	-	-	.
CCOc1ccc(NC(=O)CN(C)C(=O)C2CCN(C(=O)Nc3ccccc3)CC2)cc1OCC	.	.	-	-	.	.
CC(=O)Nc1ccc(N=C(C2=C(O)c3ccccc3C2=O)c2ccccc2)cc1	?	63	?	-	44	-
COc1ccc(NC(=O)CSCC(=O)N(C)CCOc2ccc(Cl)cc2)cc1	?	.	?	-	.	?
Cc1ccc(C(=O)NCC(=O)NNC(=O)CN(C)S(=O)(=O)c2ccc(Cl)cc2)s1	-	.	-	-	.	-
O=C(Nc1cnn(Cc2ccccc2)c1)c1cc2nc(-c3ccco3)cc(C(F)(F)F)n2n1	11.7µM	-	?	-	-	?
CN(C)CC(NC(=O)c1cccc(S(=O)(=O)Nc2ccc3c(c2)OCO3)c1)c1ccccc1 (configuration not stated)	4.1µM	.	-	-	.	?
COc1ccccc1OCCn1cc(C=O)c2ccccc21	?	-	-	-	-	-
SMILES	Pf growth 96h	Shiga inhibitor	HCV inhibitor	AMA1-RON2 inh	Cycloheximide cs	Pf growth 48h
CN(C)c1ccc(N=Nc2ccccc2C(=O)OCC(=O)N(C)C2CCCCC2)cc1	?	29	-	-	27	-
Cc1ccc(C)c(N2CCN(S(=O)(=O)c3ccc4c(c3)NC(=O)CC(=O)N4)CC2)c1	-	-	-	-	-	-
O=C(Cc1cccs1)NCc1cccc(Br)c1	-	66	-	-	29	-
COc1ccc(CCNC(=O)c2c(O)c3ccccc3[nH]c2=O)cc1	-	-	-	-	-	-
Cc1ccccc1NC(=O)c1cccc(C(=O)Nc2ccccc2C)n1	-	-	-	-	-	-
COc1cccc(CNC(=O)c2ccc3c(c2)N(Cc2ccc(F)cc2Cl)C(=O)c2ccccc2S3)c1	.	-	.	.	-	.
CC(=O)c1cccc(NC(=O)N2CCC(NC(=O)c3ccco3)CC2)c1	-	-	-	-	-	-
Cc1ccc(-n2nc(C(=O)c3ccccc3)n3c(=O)cc(-c4ccccc4)nc23)cc1	-	-	-	-	-	-
COc1ccc(OCC(=O)NC2CCSc3ccccc32)cc1 (configuration not stated)	.	.	-	-	.	.
Cc1ccc(NC(=O)Cn2cc(C(F)(F)F)cc(Cl)c2=O)cc1Cl	-	-	-	-	-	-
Nc1c(-c2cccc([N+](=O)[O-])c2)nc2ccccn12	-	82	-	-	112	-
Cc1ccsc1/C=C/c1ccc2cccc(O)c2n1	-	72	13µM	-	66	.
O=C(O)COc1ccc2occ(C(=O)c3ccccc3)c2c1	.	-	-	-	-	-
CSc1ccc(/C=N/n2nnnc2N)cc1	-	-	-	-	27	-
COc1ccccc1N(CC(O)CN1CCOCC1)S(=O)(=O)c1ccccc1 (configuration not stated)	-	-	-	-	-	-
CCc1nonc1NC(=O)c1oc2ccc(C)cc2c1C	?	45	-	-	36	-
CC(=O)N1CCN(c2ccc(NC(=O)c3ccc4c(c3)OCCO4)cc2Cl)CC1	-	-	-	-	27.8	-
CCC(Sc1nc2cc(OC)c(OC)cc2c(=O)n1CCc1ccc(OC)c(OC)c1)C(=O)NCCOC (configuration not stated)	-	-	?	-	-	?
O=C(Cn1cc2c(n1)CCCCC2)NC1CCN(Cc2ccccc2)CC1	12µM	-	?	-	-	.
S=C(Nc1ccccc1)N1CCCCCCC1	?	-	-	-	-	-
CC(=O)Nc1cccc(NC(=O)CSc2nccn2Cc2ccccc2)c1	-	-	.	-	-	-
CC(=Nc1ccccc1)c1sc2ccccc2c1O	-	139	?	-	50	-
CN=c1scc(-c2c[nH]c3ccccc23)n1C	-	-	-	-	-	?
CCOC(=O)c1sc(NC(=O)CSc2nnnn2-c2ccccc2)nc1C	-	-	-	-	-	-
Cc1ccc(C(C)NC(=S)NCc2ccc(F)cc2)cc1C (configuration not stated)	-	-	?	-	-	-
SMILES	Pf growth 96h	Shiga inhibitor	HCV inhibitor	AMA1-RON2 inh	Cycloheximide cs	Pf growth 48h
O=C(NCc1ccco1)/C(=C/c1cccc(C(F)(F)F)c1)c1nc2ccccc2[nH]1	?	-	15.8µM	-	17.8	?
COC(=O)c1sc(NC(=O)OCc2ccccc2)nc1CCNC(=O)OC(C)(C)C	.	.	.	-	.	.
CCOC(=O)c1ccc(NC(=O)c2nc(SC)ncc2Cl)cc1	?	-	-	-	-	-
C=CCNC(=O)c1sc(=S)n(-c2ccc(C(=O)OCC)cc2)c1N	2.9µM	-	-	-	-	-
O=C1C=CC(=O)N1c1ccc2ccccc2c1	.	.	-	-	.	.
CCc1ccc(NC(=O)c2ccccc2SC)cc1	-	-	-	-	31	-
CCc1nc2ccc(C(=O)NCCc3ccco3)cc2nc1CC	?	65	?	-	45	-

Bioassay records: PubChem BioAssay, National Center for Advancing Translational Sciences (NCATS)
